Out of some 13,000 compounds screened, about 3,200 (25%) showed an effect of 50% or more. Some of the results follow.
System: P. falciparum stage V gametocytes
Parameters: BacTiter-Glo ATP luminescence viability of purified stage V gametocytes in 384-well plates, per cent inhibition versus DMSO
Conditions: 48 h, 5 µM; inhibitor

| Compound | % Inhibition [%] |
| --- | --- |
| N#Cc1ccc2c(c1)CCN(CCC1CCC(NC(=O)Nc3ccncc3)CC1)C2 (centres unmarked) [TCMDC-139300] | -15.77 |
| COC(=O)c1ccc(CC(C)NCC(O)c2cccc3ccccc23)cc1 (centres unmarked) [TCMDC-131432] | 16.03 |
| CC(C)C(C(=O)n1ncc2c3c(N)nc(N)nc3ccc21)C(C)C [TCMDC-137333] | -35.38 |
| CC(=O)Nc1cccc(-c2cn(-c3ccc(OCc4cccc(F)c4)c(Cl)c3)c3ncncc23)c1 [TCMDC-135093] | -24.36 |
| CN1CCCc2cc(NC(=O)c3cc(-c4ccc(Cl)cc4)cs3)ccc2C1 [TCMDC-134050] | 7.243 |
| CC(C)C(C(=O)Nc1ccc2c(c1)OCO2)c1ccc(Cl)cc1 (centres unmarked) [TCMDC-125398] | 78.19 |
| Cc1cc(CN2CCCN(c3ccc4c(c3)CCN(Cc3ccc(-c5ncc[nH]5)cc3)CC4)CC2)n(C)n1 [TCMDC-136550] | 22.45 |
| O=C(Nc1cccc(-c2cccc(-c3nc4ccccc4[nH]3)c2)c1)Nc1ccc2c(c1)OCO2 [TCMDC-133167] | 2.88 |
| Cc1ccccc1C1CCN(C2CCC(NC(=O)c3ccc(-c4cccc(C(F)(F)F)c4)o3)CC2)CC1 (centres unmarked) [TCMDC-134108] | 57.44 |
| Cc1nc2nc(N)nc(N)c2c(C)c1Cc1ccccc1Br [TCMDC-137242] | -1.627 |
| CN1CCCC(CN2CCN(Cc3ccc(-c4ccc(-c5nc6ccc(F)cc6[nH]5)s4)cc3)CC2)C1 (centres unmarked) [TCMDC-133892] | 66.7 |
| O=[N+]([O-])c1cccc(CNCC2CCN(Cc3ccc(-c4ccccc4)cc3)CC2)c1 [TCMDC-141208] | 17.3 |
| O=C1C2C(c3ccc(Cl)c(Cl)c3)N3CC(OCc4ccccc4)CC3(C(=O)O)C2C(=O)N1c1ccc(Br)cc1 (stereo not drawn) [TCMDC-139263] | 16.51 |
| Cc1cccc2[nH]c(-c3ccc(-c4cccc(NC(=O)c5ccncc5)c4)cc3)nc12 [TCMDC-136958] | 22.27 |
| Fc1ccc2nc(-c3cccc(-c4ccc(CN5CCN(c6ccncc6)CC5)cc4)c3)[nH]c2c1 [TCMDC-132918] | 89.6 |
| CS(=O)(=O)N1CC2(CCN(CCC(NC(=O)NCc3ccccc3Cl)c3ccc(Cl)c(Cl)c3)CC2)c2ccccc21 (centres unmarked) [TCMDC-141768] | 10.44 |
| CCC[C@@H](/C=N/N(C)C(=O)OC(C)(C)C)NC(=O)[C@H](CC(C)C)NC(=O)c1cc2cccc(OC)c2o1 [TCMDC-136059] | -6.333 |
| c1ccn2c(-c3ncnc(NCc4ccc5c(c4)CCO5)n3)cnc2c1 [TCMDC-135175] | 28.7 |
| CC(O)C1CCCCN1C(=O)c1cccc(-c2cccc(-c3nc4cc(C(F)(F)F)ccc4[nH]3)c2)c1 (centres unmarked) [TCMDC-132335] | 13.24 |
| CC(C)CNC(=O)c1cncc(-c2ccc(CN(C)C3CCN(C)CC3)cc2)c1 [TCMDC-134235] | 31.51 |
| CCCN(CCC)CCCN(CCCN(CCC)CCC)c1cc(C)nc(Nc2ccc(Cl)cc2)n1 [TCMDC-137773] | 63.95 |
| Oc1ccc2nc(Nc3ccccc3)nc(NCCc3ccccc3)c2c1 [TCMDC-138404] | 68.97 |
| CC(=O)Nc1ccc(S(=O)(=O)N(Cc2cccc(Oc3ccccc3)c2)C2CCN(C/C=C(\C)CCC=C(C)C)CC2)cc1 [TCMDC-139619] | 47.01 |
| O=C(Nc1ccc(C(F)(F)F)cc1)NC1CCN(c2ccnc3cc(Cl)ccc23)CC1 [TCMDC-133568] | -13.61 |

| Compound | % Inhibition [%] |
| --- | --- |
| Cc1cc(N)c2cc(NC(=O)c3cccc4ccccc34)ccc2n1 [TCMDC-139378] | 63.27 |
| CC(=O)CC(=O)N1CCN(c2ccccc2)CC1 [TCMDC-125502] | -5.255 |
| O=C(/C=C/c1ccc(Cl)c(Cl)c1)NCCCCCN1CCC(NC(=O)Nc2ccc(Oc3ccccc3)cc2)C1 (centres unmarked) [TCMDC-139528] | -43.31 |
| CC(C)NCc1ccc(-c2ccc(-c3nc4ccc(C(F)(F)F)cc4[nH]3)cc2)cc1 [TCMDC-132741] | -41.38 |
| CCCN1CCc2c(sc3nc(SCC(=O)Nc4ccc(C)cc4)n(-c4ccc(C)cc4)c(=O)c23)C1 [TCMDC-125451] | 5.583 |
| COCCNCc1ccc(-c2cccc(CN(C(=O)CCC3CCCC3)C3CCN(Cc4ccccc4)CC3)c2)cc1 [TCMDC-140552] | 102.7 |
| O=C(NCCCCN1CCC(c2ccc3c(c2OCC2COCO2)CCCC3)CC1)c1ccc(-c2ccc(C(F)(F)F)cc2)cc1 (stereo not drawn) [TCMDC-138770] | 14.16 |
| CC(=O)Nc1ccc(C(=O)Nc2cccc(-c3cccc(-c4nc5ccc(C(F)(F)F)cc5[nH]4)c3)c2)cn1 [TCMDC-136828] | 75.79 |
| CC1(C)N=C(N)N=C(N)N1c1ccc(I)cc1 [TCMDC-124271] | 5.763 |
| N#Cc1cccc(Nc2nccc(NCC(O)c3cccc(C(F)(F)F)c3)n2)c1 (stereo not drawn) [TCMDC-136580] | -40.58 |
| CC(CC1CCCCC1)NCc1ccccc1OCCC(=O)N1CCCC1C(N)=O (centres unmarked) [TCMDC-140917] | -9.137 |
| CCN1CCc2c1cc(C(=O)N[C@@H](Cc1ccccc1)[C@H](O)CNC(C)(C)c1cccc(C(F)(F)F)c1)cc2N1CCCCS1(=O)=O [TCMDC-135451] | 62.24 |
| C=Cc1sc(CNCCCNc2cc(=O)c3ccccc3[nH]2)c(C)c1Br [TCMDC-141064] | -9.308 |
| O=C(NC1CC1)c1ccc(N2CCOc3ccc(Cl)cc32)s1 [TCMDC-125270] | 3.185 |
| Cc1nc(-c2ccc(-c3ccc(NC(=O)Nc4ccc(I)c(OCCN(C)C)c4)cc3)c(C)c2)no1 [TCMDC-139107] | -54.47 |
| Cc1nc(N)nc(N)c1OCCCOc1cccc(Cl)c1Cl [TCMDC-131369] | -7.285 |
| CC(C)C1C(O)=C(c2ccc3ccccc3c2)C(=O)N1CC1CCCCC1 (stereo not drawn) [TCMDC-141719] | 18.57 |
| O=C(CCc1ccccc1)NC(c1ccc(Cl)cc1)c1ccc2cccnc2c1O (stereo not drawn) [TCMDC-123537] | 82.06 |
| Cc1cccc2[nH]c(-c3cccc(-c4ccc(NC(=O)COc5ccccc5C(N)=O)cc4)c3)nc12 [TCMDC-132131] | 84.32 |
| Cc1nnc(N2C(=N)SC(=Cc3ccc(-c4ccc(OC(F)(F)F)cc4)o3)C2=O)s1 [TCMDC-124487] | 0.8925 |
| CCC(ON1C(N)=NC(N)=NC1(C)C)c1ccc(Cl)cc1 (centres unmarked) [TCMDC-131709] | 18.34 |
| N#Cc1ccc(-n2cc(C(=O)Nc3ccc4c(c3)CCN(C3CCC3)CC4)c(C(F)(F)F)n2)cc1 [TCMDC-136080] | 23.35 |
| NC1=NC(CCc2ccccc2)N(c2ccc(Cl)cc2)C(N)=N1 (centres unmarked) [TCMDC-131290] | 6.603 |
| Cc1ccc(C(=O)Cn2nc(-c3ccc(C)c(S(=O)(=O)N4CCCC4)c3)ccc2=O)cc1 [TCMDC-124704] | -26.21 |

— PMC4552634, “A New Set of Chemical Starting Points with Plasmodium falciparum Transmission-Blocking Potential for Antimalarial Drug Discovery” (PLoS ONE, 2015)
